Test results: ChEMBL document CHEMBL3988442, “University of Dundee, Small-Polar-MMV Screening Library” (2021)
For some assays here: Potency and affinity values are given separately.

Tests used:
Design in all cases: scale not given: direction of the effect not stated beside the values
[1] = target: Protein translocase subunit SecA (Escherichia coli (strain K12)) (UniProt P10408); assay: Assay to Identify E. coli SecA ATPase Inhibitors; format: functional; conditions: 30 µM
[2] = target: T1, Ubiquitin-activating enzyme e1, putative (Leishmania donovani (strain BPK282A1)) (UniProt E9BSI1); assay: Leishmania donovani Ubiquitin Activating Enzyme (LdE1); format: functional; conditions: 30 µM
T1 sequence (whole entry): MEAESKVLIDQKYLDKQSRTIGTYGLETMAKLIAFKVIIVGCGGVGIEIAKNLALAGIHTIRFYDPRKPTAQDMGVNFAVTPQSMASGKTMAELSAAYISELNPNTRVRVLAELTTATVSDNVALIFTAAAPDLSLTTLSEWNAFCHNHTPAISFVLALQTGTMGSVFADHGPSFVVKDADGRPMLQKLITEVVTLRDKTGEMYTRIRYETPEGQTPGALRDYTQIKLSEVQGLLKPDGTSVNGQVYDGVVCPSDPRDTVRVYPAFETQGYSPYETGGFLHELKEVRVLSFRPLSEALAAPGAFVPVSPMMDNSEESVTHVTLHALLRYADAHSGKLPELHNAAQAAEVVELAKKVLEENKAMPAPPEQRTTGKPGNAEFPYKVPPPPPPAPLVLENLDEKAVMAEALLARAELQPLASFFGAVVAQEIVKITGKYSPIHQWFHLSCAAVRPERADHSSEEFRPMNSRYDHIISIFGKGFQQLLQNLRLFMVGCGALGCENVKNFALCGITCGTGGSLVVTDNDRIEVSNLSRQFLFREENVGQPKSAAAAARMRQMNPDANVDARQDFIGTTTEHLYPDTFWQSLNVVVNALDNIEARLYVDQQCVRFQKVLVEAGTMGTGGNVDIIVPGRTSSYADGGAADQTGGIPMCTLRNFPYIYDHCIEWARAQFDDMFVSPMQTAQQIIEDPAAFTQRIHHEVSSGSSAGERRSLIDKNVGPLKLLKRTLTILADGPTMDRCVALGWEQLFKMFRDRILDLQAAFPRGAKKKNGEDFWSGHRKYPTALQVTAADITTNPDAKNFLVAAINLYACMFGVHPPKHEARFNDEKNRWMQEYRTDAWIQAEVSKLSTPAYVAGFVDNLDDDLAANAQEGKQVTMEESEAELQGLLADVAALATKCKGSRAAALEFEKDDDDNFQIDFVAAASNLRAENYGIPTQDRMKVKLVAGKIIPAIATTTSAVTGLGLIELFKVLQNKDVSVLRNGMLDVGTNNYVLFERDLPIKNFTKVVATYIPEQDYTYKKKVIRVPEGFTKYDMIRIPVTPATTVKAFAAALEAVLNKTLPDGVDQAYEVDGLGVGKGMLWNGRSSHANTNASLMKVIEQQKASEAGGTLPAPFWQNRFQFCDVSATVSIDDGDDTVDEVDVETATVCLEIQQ

[3] = target: Sialic acid-binding Ig-like lectin 9 (Homo sapiens) (UniProt Q9Y336); assay: Hs-Siglec9 ALPHAscreen SOP 20170721; conditions: 10 µM
Trypanosoma cruzi = assay: Trypanosoma cruzi phosphomannomutase and mannose-1-phosphate guanylyltransferase assay; format: functional; conditions: 10 µM
[4] = target: T2, Arginase-2, mitochondrial (Homo sapiens) (UniProt P78540); assay: in vitro enzyme assay to detect the production of urea directly proportional to the activity of Arginase II; format: functional; conditions: 33.3 µM; note: in the data most compounds retested in dose-response had high values
T2 sequence (whole entry): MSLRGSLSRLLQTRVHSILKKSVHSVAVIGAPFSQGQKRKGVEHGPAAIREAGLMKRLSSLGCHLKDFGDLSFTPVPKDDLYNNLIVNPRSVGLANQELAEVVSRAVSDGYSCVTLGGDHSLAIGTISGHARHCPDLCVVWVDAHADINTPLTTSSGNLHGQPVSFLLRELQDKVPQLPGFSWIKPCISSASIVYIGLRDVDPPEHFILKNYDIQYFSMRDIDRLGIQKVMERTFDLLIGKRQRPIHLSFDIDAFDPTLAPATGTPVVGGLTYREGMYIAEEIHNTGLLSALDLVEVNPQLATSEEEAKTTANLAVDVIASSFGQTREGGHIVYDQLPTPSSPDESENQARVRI

[5] = target: T3, Proteasome subunit beta (Trypanosoma cruzi) (UniProt O96673); assay: Trypanosoma cruzi proteasome chymotrypsin-like activity (TcProtChymo) assay.; note: in the data most compounds retested in dose-response had high values; format: functional; conditions: 9.37 µM
T3 sequence (whole entry): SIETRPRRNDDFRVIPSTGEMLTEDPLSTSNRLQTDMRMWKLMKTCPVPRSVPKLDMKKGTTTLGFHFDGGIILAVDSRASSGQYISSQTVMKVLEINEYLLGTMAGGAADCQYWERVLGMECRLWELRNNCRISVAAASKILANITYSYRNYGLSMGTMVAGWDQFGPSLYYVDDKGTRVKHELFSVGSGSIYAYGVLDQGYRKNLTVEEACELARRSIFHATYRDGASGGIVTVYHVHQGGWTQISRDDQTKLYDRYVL

Homo sapiens = species on record: Homo sapiens; assay: To identify inhibition of the IFN signalling (Jak-Stat) pathway via expression of an eGFP reporter gene under the control of an IFN-stimulated response element (ISRE) containing MxA promoter.; format: functional; conditions: 30 µM
[6] = target: T4, Tyrosyl-tRNA synthetase, putative (Trypanosoma cruzi (strain CL Brener)) (UniProt Q4DSP6); assay: Trypanosoma cruzi tyrosyl tRNA synthetase (TcYRS) _High Tyrosine SOP; format: functional; conditions: 30 µM; note: in the data most compounds retested in dose-response had high values
T4 sequence (whole entry): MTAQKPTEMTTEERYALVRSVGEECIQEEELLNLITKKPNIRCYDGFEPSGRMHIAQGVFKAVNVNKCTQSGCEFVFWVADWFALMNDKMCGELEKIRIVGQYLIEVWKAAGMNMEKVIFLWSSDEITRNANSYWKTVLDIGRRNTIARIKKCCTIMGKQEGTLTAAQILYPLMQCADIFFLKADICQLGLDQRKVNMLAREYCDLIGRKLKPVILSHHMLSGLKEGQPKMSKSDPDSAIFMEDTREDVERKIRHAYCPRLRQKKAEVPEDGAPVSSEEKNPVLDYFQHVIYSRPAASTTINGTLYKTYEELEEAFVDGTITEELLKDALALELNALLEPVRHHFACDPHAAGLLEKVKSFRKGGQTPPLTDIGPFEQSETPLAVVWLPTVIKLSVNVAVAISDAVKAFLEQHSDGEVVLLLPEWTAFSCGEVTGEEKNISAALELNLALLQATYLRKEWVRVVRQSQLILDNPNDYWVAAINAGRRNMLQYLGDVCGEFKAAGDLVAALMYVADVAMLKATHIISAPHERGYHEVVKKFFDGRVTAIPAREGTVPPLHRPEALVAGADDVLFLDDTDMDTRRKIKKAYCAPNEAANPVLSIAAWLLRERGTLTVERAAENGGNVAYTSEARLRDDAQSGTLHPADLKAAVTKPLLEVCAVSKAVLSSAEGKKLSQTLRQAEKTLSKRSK

[7] = target: T4, Tyrosyl-tRNA synthetase, putative (Trypanosoma cruzi (strain CL Brener)); assay: Trypanosoma cruzi tyrosyl tRNA synthetase (TcYRS) SOP; format: functional; conditions: 30 µM
[8] = target: Chromo domain-containing protein 1 (Saccharomyces cerevisiae (strain ATCC 204508 / S288c) (Baker's yeast)) (UniProt P32657); assay: ScCHD-1 Enzyme Inhibition Assay; format: functional; conditions: 30 µM; note: in the data most compounds retested in dose-response had high values
Chain of Chromo domain-containing protein 1 (Saccharomyces cerevisiae (strain ATCC 204508 / S288c) (Baker's yeast)) (P32657 whole entry, the tested form may be a part): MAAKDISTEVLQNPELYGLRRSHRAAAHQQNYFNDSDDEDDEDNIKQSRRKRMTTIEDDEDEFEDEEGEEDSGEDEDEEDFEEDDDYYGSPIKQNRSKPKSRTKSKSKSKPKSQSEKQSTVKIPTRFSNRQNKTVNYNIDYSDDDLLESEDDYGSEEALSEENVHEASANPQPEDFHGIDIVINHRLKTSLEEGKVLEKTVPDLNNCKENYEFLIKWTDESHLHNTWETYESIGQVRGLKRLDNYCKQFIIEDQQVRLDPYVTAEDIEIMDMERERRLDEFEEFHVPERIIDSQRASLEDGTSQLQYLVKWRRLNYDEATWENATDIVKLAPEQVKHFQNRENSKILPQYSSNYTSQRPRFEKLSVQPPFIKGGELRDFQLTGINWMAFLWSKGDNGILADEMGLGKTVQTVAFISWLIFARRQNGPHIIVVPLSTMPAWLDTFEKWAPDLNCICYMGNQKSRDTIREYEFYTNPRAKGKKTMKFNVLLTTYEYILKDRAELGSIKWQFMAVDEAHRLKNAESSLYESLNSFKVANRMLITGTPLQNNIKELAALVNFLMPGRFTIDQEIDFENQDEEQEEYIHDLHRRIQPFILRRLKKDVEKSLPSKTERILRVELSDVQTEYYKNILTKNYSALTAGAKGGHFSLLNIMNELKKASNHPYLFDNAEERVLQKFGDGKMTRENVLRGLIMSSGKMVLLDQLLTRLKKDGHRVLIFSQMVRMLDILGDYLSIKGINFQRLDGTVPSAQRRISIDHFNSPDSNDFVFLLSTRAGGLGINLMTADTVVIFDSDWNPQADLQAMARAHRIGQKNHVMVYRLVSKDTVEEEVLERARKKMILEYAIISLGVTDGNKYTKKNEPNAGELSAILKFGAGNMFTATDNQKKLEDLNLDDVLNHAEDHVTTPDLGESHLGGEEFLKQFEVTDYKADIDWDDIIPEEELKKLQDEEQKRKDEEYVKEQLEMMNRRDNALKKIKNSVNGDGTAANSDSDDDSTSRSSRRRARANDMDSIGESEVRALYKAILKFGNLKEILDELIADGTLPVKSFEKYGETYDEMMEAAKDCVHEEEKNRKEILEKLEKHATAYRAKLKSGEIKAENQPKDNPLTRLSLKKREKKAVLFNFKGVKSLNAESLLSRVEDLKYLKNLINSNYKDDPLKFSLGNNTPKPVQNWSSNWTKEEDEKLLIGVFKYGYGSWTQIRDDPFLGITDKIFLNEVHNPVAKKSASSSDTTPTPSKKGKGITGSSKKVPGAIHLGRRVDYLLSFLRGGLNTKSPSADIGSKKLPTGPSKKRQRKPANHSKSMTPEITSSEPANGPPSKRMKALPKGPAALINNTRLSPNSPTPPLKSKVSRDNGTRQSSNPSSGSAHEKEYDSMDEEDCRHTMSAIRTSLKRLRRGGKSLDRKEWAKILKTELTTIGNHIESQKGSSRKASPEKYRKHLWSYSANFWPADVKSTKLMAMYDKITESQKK

Chain of Sialic acid-binding Ig-like lectin 9 (Homo sapiens) (Q9Y336 whole entry): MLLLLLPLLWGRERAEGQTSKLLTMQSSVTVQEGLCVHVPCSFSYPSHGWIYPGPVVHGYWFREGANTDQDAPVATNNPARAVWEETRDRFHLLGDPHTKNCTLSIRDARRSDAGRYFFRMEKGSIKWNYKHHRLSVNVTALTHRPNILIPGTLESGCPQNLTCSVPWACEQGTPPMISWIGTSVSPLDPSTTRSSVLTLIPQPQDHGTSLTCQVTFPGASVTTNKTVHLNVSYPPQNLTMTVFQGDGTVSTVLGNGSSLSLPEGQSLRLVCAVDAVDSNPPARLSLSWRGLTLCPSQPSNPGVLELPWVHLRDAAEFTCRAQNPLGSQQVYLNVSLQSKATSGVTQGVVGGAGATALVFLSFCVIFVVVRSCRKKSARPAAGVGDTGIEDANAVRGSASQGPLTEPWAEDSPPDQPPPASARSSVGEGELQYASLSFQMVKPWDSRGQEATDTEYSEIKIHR
Chain of Protein translocase subunit SecA (Escherichia coli (strain K12)) (P10408 whole entry): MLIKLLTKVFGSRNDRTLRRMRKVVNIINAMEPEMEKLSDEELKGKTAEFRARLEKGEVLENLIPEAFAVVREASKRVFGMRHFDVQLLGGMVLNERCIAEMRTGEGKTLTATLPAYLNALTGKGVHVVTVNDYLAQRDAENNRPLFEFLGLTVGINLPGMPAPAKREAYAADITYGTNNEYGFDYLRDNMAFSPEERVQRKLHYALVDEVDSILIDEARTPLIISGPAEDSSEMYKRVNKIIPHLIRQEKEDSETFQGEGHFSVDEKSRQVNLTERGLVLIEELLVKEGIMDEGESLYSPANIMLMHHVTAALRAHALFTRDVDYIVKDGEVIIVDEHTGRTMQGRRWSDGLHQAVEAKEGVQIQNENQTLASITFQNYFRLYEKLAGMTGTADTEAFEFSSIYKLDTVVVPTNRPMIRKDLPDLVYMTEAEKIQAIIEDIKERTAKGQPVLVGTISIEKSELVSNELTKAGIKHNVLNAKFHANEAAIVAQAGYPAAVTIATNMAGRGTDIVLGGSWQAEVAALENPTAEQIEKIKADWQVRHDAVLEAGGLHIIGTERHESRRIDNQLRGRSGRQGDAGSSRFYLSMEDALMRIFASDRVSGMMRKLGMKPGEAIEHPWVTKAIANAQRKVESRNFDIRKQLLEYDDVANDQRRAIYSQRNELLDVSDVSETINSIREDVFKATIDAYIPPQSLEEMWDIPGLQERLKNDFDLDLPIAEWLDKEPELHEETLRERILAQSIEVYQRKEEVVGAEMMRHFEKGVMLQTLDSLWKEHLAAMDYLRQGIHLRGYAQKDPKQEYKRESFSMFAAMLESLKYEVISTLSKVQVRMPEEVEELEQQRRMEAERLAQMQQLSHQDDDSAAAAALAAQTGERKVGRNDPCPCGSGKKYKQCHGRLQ

O=C(C1CCOC1)N1CC[C@@H](O)[C@@H]1Cc1ccccc1 (stereo not given in full)
Percent Effect [1]: -4.39% | Percent Effect [2]: -14.3% | Percent Effect [3]: -3.29% | Percent Effect (Trypanosoma cruzi): -10.1% | Percent Effect [4]: 3.2% | Percent Effect [5]: 6.09% | Percent Effect (Homo sapiens): -3.1% | Percent Effect [6]: -28% | Percent Effect [7]: -60% | Percent Effect [8]: -3.36%

COc1cccc(S(=O)(=O)N2CCC(O)(CN(C)C)C2)c1 (stereo not given)
Percent Effect [1]: -2.81% | Percent Effect [2]: 4% | Percent Effect [3]: -1.76% | Percent Effect (Trypanosoma cruzi): -3.35% | Percent Effect [4]: 4.42% | Percent Effect [5]: 9.2% | Percent Effect (Homo sapiens): -4% | Percent Effect [6]: 1.06% | Percent Effect [7]: 7.5% | Percent Effect [8]: -23.8%
